An excerpt weighted towards active compounds, which were near 2.4% of everything screened.
S1P4 ag = human S1P4 receptor agonism. O95977. S1P4-expressing cell line, agonist reporter assay. activation, % at 4.98 µM. 220,000 tested, 0.35% active. AID 1509; in the data active = activation above about 11%
PGE2 EP2 inh = blocks the human prostaglandin E2 receptor EP2 | P43116 | C6 glioma cells expressing human EP2, cAMP TR-FRET; cells stimulated with saturating PGE2 | inhibition, % at 25 µM | 260,000 tested, 0.52% active;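 active = percent inhibition above 40 after rounding to a whole number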;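 note: rat C6 glioma host cells with rolipram phosphodiesterase inhibitor present; the protocol text gives 20 µM as final concentration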
EP2 mod = modulates human prostaglandin E2 receptor EP2 signaling; EP2-expressing cells, cAMP HTRF FRET, PGE2 co-stimulation; induction, % at 25 µM; 260,000 tested, 0.83% active; AID 940;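 active = compounds whose cAMP rise, as percent of the full-agonist control response, exceeds 60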;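 note: rat C6 glioma line stably carrying human EP2 under a CMV promoter; the protocol text gives 20 µM as final concentration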
S1P4 antagonist = blocks the human S1P4 receptor; AID 1510; 220,000 tested, 0.26% active; inhibition, % at 4.98 µM; S1P4-expressing cells, antagonist mode, reporter read-out; O95977; in the data active = inhibition above about 29%
Insulin prom inh = TRM-6 insulin promoter activity inhibition | TRM-6 cells (human fetal islet line), insulin promoter-eGFP reporter, imaging; reporter expression induced with tamoxifen | inhibition, % at 2 µM | 130,000 tested, 0.9% active;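 active = inhibition above the mean plus 3 SD, with well images judged a real hit on visual review, cut at about 60% in these data, passing the limit was not always enough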
S1P3 antagonist = S1P3 (human) receptor antagonism | 170,000 tested, 0.27% active | CHO S1P3 NFAT-BLA reporter, FRET fluorescence, antagonist mode | inhibition, % at 4.98 µM;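 active = inhibition above the plate cutoff, the mean inhibition of test wells on that plate plus 3 SD, cut at about 28% in these data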;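 note: cells challenged with S1P at its EC80 of 0.8 µM; blue over green emission ratio from cleaved BLA substrate after 4 h stimulation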
Target sequence (Q99500 whole entry, looked up): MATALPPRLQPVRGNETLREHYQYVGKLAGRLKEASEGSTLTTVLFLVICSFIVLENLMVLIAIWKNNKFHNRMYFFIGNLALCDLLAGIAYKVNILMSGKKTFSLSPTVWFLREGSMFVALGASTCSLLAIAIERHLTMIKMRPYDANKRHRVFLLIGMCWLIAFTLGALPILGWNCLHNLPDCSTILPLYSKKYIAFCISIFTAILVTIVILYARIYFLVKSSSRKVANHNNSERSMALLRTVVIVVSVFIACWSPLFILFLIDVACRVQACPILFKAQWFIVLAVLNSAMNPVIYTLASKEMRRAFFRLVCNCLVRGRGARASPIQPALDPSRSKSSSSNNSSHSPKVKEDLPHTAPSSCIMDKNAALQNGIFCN
Hits are given with their value; ! = not confirmed by another sample.

Results for CN(C)CCCN1C(=O)C(O)=C(C(=O)c2cc3ccccc3o2)C1c1ccccc1 (stereo unspecified) ?
S1P4 ag: inactive; EP2 mod: 62.0; S1P4 antagonist: inactive

What do the screens show for `Cc1ccc(CN(CCCn2ccnc2)CC2=Cc3ccccc3OC2)o1`?
PGE2 EP2 inh: inactive; EP2 mod: inactive

Results for COc1ccc(C(CC(=O)O)NC(=O)COc2ccccc2)cc1OC (stereo unspecified) ?
S1P4 ag: inactive; PGE2 EP2 inh: inactive; EP2 mod: inactive; S1P4 antagonist: inactive; Insulin prom inh: inconclusive; S1P3 antagonist: inactive

How did C=CCSc1ncc(C(=O)OCC)c(N)n1 do in these assays?
S1P4 ag: inactive; PGE2 EP2 inh: inactive; EP2 mod: inactive; S1P4 antagonist: inactive; Insulin prom inh: 100; S1P3 antagonist: inactive

How did COc1ccc(OCC(=O)NC(=S)Nc2ccc(S(=O)(=O)Nc3cc(OC)nc(OC)n3)cc2)cc1 do in these assays?
S1P4 ag: inactive; PGE2 EP2 inh: 64; EP2 mod: inactive; S1P4 antagonist: inactive; Insulin prom inh: inactive; S1P3 antagonist: inactive

What do the screens show for `COc1ccc(-c2nnc(SCC(=O)c3ccccc3)o2)cc1OC`?
PGE2 EP2 inh: inactive; EP2 mod: inactive

Results for COCCNC(=O)CSc1nc2cc3c(cc2c(=O)n1Cc1ccco1)OCO3 ?
S1P4 ag: inactive; PGE2 EP2 inh: inactive; EP2 mod: inactive; S1P4 antagonist: inactive; Insulin prom inh: inactive

How did Cc1cc(C(C)(C)C)oc1C(=O)OCC(=O)NC1CCCCC1 do in these assays?
S1P4 ag: inactive; PGE2 EP2 inh: inactive; EP2 mod: inactive; S1P4 antagonist: inactive; Insulin prom inh: inactive; S1P3 antagonist: inactive

What do the screens show for `CCSc1nc(N)c2c(C)c(C)sc2n1`?
S1P4 ag: inactive; PGE2 EP2 inh: inactive; EP2 mod: inactive; S1P4 antagonist: inactive; Insulin prom inh: 78

How did Cc1cc2c(cc3c(=O)n(CC(=O)N4CCCCCC4)nc(C)n32)o1 do in these assays?
PGE2 EP2 inh: inactive; EP2 mod: inactive

How did O=c1[nH]cnc2c1sc1nc(-c3ccccc3)c3c(c12)CCCC3 do in these assays?
S1P4 ag: inactive; PGE2 EP2 inh: inactive; EP2 mod: inactive; S1P4 antagonist: inactive; S1P3 antagonist: inactive

Results for COc1cc(NS(=O)(=O)c2ccc(NC(=S)NC(=O)c3ccc(F)cc3)cc2)nc(OC)n1 ?
PGE2 EP2 inh: 59; EP2 mod: inactive

Results for CCOc1cc(C)c(C(C)C)cc1S(=O)(=O)NCc1ccccn1 ?
S1P4 ag: inactive; PGE2 EP2 inh: inactive; EP2 mod: inactive; S1P4 antagonist: inactive; Insulin prom inh: inactive; S1P3 antagonist: 118.3

How did CCOC(=O)c1c(NC(=O)COC)sc2c1CCC2 do in these assays?
PGE2 EP2 inh: inactive; EP2 mod: 83.0

Results for O=C(C1=C(O)C(=O)N(Cc2ccco2)C1c1cccnc1)c1cc2ccccc2o1 (stereo unspecified) ?
S1P4 ag: inactive; PGE2 EP2 inh: 46.9; EP2 mod: inactive; S1P4 antagonist: inactive; Insulin prom inh: inactive; S1P3 antagonist: inactive

Results for Cc1cc2cc(C(c3nnnn3C(C)(C)C)N3CCN(Cc4ccccc4)CC3)c(=O)[nH]c2cc1C (stereo unspecified) ?
PGE2 EP2 inh: 91; EP2 mod: inactive

What do the screens show for `CCn1c(SCC(=O)Nc2ccccc2OC)nnc1-c1ccoc1C`?
PGE2 EP2 inh: inactive; EP2 mod: inactive

Results for O=c1[nH]nc(-c2ccccc2)c2ccccc12 ?
S1P4 ag: inactive; PGE2 EP2 inh: inactive; EP2 mod: inactive; S1P4 antagonist: inactive; S1P3 antagonist: inactive

What do the screens show for `O=C(O)CNC(=O)CN1C(=O)NC2NC(=O)NC21` (stereo unspecified)?
PGE2 EP2 inh: inactive; EP2 mod: inactive

Results for CN(C)[C@H]1C(=O)C(C(=O)NCN2CCCC2)=C(O)[C@@]2(O)C(=O)C3=C(O)c4c(O)cccc4[C@](C)(O)[C@H]3C[C@H]12 ?
PGE2 EP2 inh: 44.0; EP2 mod: inactive

How did CC(=O)c1cccc(NC(=O)CSc2nnc(-c3ccco3)n2C)c1 do in these assays?
PGE2 EP2 inh: inactive; EP2 mod: inactive

What do the screens show for `CCOCCn1c(CN2CCN(CC)CC2)nc2c1c(=O)[nH]c(=O)n2C`?
PGE2 EP2 inh: inactive; EP2 mod: inactive

What do the screens show for `Cc1ccc(-c2cc(N)c(=O)n(CC(=O)NC3CCCC3)n2)s1`?
PGE2 EP2 inh: inactive; EP2 mod: inactive

Results for C=CCNc1nc(NCc2ccco2)nc(OCC)n1 ?
S1P4 ag: inactive; PGE2 EP2 inh: inactive; EP2 mod: inactive; S1P4 antagonist: inactive; S1P3 antagonist: inactive

What do the screens show for `Cc1cc(C)c2c(N)c(C(=O)NC3CCCC3)sc2n1`?
S1P4 ag: inactive; PGE2 EP2 inh: inactive; EP2 mod: inactive; S1P4 antagonist: inactive; S1P3 antagonist: inactive

What do the screens show for `CC1CCc2c(sc3nc(SCC(=O)NCc4ccco4)nc(N)c23)C1` (stereo unspecified)?
S1P4 ag: inactive; PGE2 EP2 inh: inactive; EP2 mod: inactive; S1P4 antagonist: inactive; S1P3 antagonist: 92.4

How did CCSc1nnc(-c2ccccc2NC(C)=O)c(=O)[nH]1 do in these assays?
S1P4 ag: inactive; PGE2 EP2 inh: inactive; EP2 mod: inactive; S1P4 antagonist: inactive; Insulin prom inh: 71.4; S1P3 antagonist: inactive

What do the screens show for `CC(C)CCNC(=O)C(c1ccco1)N(Cc1ccccc1)C(=O)c1snc(C(N)=O)c1N` (stereo unspecified)?
S1P4 ag: inactive; PGE2 EP2 inh: inactive; EP2 mod: inactive; S1P4 antagonist: inactive; Insulin prom inh: inactive; S1P3 antagonist: inactive

Results for Cc1c(Cl)cccc1NC(=O)C[C@H]1Sc2ccccc2NC1=O ?
PGE2 EP2 inh: 60; EP2 mod: inactive

How did Cc1ccn2c(Nc3ccccc3)c(-c3ccccn3)nc2c1 do in these assays?
S1P4 ag: inactive; PGE2 EP2 inh: inactive; EP2 mod: inactive; S1P4 antagonist: inactive; Insulin prom inh: inactive; S1P3 antagonist: inactive

How did CCC(C)(C)NC(=O)c1ccc2c(c1)N(CC(=O)OC)C(=O)C(C)(C)O2 do in these assays?
S1P4 ag: inactive; PGE2 EP2 inh: inactive; EP2 mod: inactive; S1P4 antagonist: inactive; Insulin prom inh: inactive; S1P3 antagonist: inactive

How did CCOC(=O)[C@H](CCc1ccccc1)N[C@@H](C)C(=O)N1CCC[C@H]1C(=O)O do in these assays?
S1P4 ag: inactive; PGE2 EP2 inh: inactive; EP2 mod: inactive; S1P4 antagonist: inactive; Insulin prom inh: 66.7; S1P3 antagonist: inactive

Results for COCC(=O)Nc1ccc(S(=O)(=O)NCCc2ccccc2)cc1 ?
S1P4 ag: inactive; PGE2 EP2 inh: inactive; EP2 mod: inactive; S1P4 antagonist: inactive; Insulin prom inh: 100; S1P3 antagonist: inactive

How did CCSc1nc(C)nc2sc(C)c(C)c12 do in these assays?
S1P4 ag: inactive; PGE2 EP2 inh: inactive; EP2 mod: 69; S1P4 antagonist: inactive; S1P3 antagonist: inactive

Results for Cc1ccc(C2C(C#N)=C(N)Oc3n[nH]c(-c4cccs4)c32)s1 (stereo unspecified) ?
S1P4 ag: inactive; PGE2 EP2 inh: 44!; EP2 mod: inactive; S1P4 antagonist: inactive; Insulin prom inh: inactive; S1P3 antagonist: inactive
